Bioassay records deposited in PubChem BioAssay by several laboratories.
Shown are actives, neighbours in structure and some others; about 4% of the full set was active somewhere.
BoNT A protease: inhibitors of Botulinum neurotoxin A light chain protease. actives 0.17% (n = 360,000). multiplex microsphere protease substrate cleavage, flow cytometry. inhibition, % at 10 µM; note: plate controls were buffer without enzyme for full effect and enzyme alone for no effect
Anthrax LF prot: anthrax lethal factor protease inhibition; multiplex microsphere protease cleavage assay, LF; inhibition, % at 10 µM; actives 0.12% (n = 360,000); note: plate controls were buffer without enzyme for full effect and enzyme alone for no effect
Target sequence (P15917 whole entry, looked up): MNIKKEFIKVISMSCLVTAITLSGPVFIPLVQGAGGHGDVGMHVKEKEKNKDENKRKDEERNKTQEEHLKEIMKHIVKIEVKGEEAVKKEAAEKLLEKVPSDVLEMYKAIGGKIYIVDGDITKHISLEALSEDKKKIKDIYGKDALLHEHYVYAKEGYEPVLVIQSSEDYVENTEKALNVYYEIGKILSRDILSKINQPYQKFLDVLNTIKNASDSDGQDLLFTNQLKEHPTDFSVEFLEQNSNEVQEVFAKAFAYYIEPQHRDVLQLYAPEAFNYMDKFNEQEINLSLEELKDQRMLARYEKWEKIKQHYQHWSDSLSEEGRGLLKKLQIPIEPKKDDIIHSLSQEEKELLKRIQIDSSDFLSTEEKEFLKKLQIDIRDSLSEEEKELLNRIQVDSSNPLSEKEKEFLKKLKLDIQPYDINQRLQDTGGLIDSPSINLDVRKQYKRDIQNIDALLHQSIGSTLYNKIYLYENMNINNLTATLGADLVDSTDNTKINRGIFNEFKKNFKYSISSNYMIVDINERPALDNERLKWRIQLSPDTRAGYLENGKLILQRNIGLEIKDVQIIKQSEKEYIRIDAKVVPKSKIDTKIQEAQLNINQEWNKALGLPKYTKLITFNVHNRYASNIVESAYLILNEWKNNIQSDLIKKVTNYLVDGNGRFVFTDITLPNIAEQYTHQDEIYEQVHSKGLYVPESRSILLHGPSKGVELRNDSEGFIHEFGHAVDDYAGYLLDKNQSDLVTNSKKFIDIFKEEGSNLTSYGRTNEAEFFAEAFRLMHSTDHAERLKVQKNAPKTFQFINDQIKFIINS
MazEF act: increases E. coli MazEF RNase cleavage of RNA; P0AE70; FAM/BHQ RNA-DNA oligo cleavage fluorescence, 5 h; activation, % at 20 µM; actives 0.32% (n = 350,000); AID 504720; in the data active = activation above about 50%
BoNT-F LC inh: inhibitors of Botulinum neurotoxin F light chain protease. inhibition, % at 10 µM. Multiplex microsphere protease cleavage assay, flow cytometry. actives 0.22% (n = 360,000). AID 588497; in the data active = inhibition above about 35%, passing the limit was not always enough; inconclusive = no clear call, values can overlap the other calls; note: plate controls were buffer without enzyme for full effect and enzyme alone for no effect
Bead autofluor: compound fluorescence in toxin protease inhibitor counterscreen; compound autofluorescence counterscreen, microsphere flow cytometry; active compounds read high; fluorescence intensity (no concentration beside the values); actives 3.1% (n = 360,000); in the data active = fluorescence intensity above about 16000; inconclusive = no clear call, values can overlap the other calls
DUSP3 inh: DUSP3 (human) phosphatase inhibition; P51452; recombinant VHR phosphatase, pNPP absorbance; inhibition, % at 13.3 µM; actives 0.52% (n = 290,000); AID 1654; in the data active = inhibition above about 50%
Starred values were filed as active, the others as inactive. Cut-off read from the data, not from the text of the source, unless noted: active = inhibition above about 30%; inconclusive = no clear call, values can overlap the other calls; inactive = below that.

Screening Cc1c(NC(=O)c2ccccc2F)c(=O)n(-c2ccccc2)n1C returned BoNT A protease inconclusive, Anthrax LF prot 2, MazEF act 3, BoNT-F LC inh 0, Bead autofluor 16314* and DUSP3 inh 7.
`O=C(Nc1nc(-c2ccccc2)cs1)C1CCCCN1S(=O)(=O)c1ccccc1` (stereo not given) gave BoNT A protease 1, Anthrax LF prot -8, MazEF act 12, BoNT-F LC inh -7, Bead autofluor inconclusive and DUSP3 inh 11.
COc1ccc(C)cc1NC1=C(Cl)C(=O)N(C2CCCCC2)C1=O was read as BoNT A protease -1, Anthrax LF prot -3, MazEF act -2, BoNT-F LC inh -5, Bead autofluor 22693* and DUSP3 inh 20.
COC(=O)c1sccc1NC(=O)c1c(C)noc1C was read as BoNT A protease 0, Anthrax LF prot -1, MazEF act 1, BoNT-F LC inh 0, Bead autofluor 23485* and DUSP3 inh -22.
Clc1ccc(-c2cnc3n2CCC3)cc1 was read as BoNT A protease inconclusive, Anthrax LF prot -3, MazEF act -6, BoNT-F LC inh 1, Bead autofluor 21764* and DUSP3 inh 45.
O/N=C1/C(=C\c2ccccc2)N2CCC1CC2 was read as BoNT A protease 7, Anthrax LF prot -5, MazEF act -6, BoNT-F LC inh 9, Bead autofluor 19798* and DUSP3 inh 15.
COc1ccc(CNC(=O)CCCn2c(SCC#N)nc3cc4c(cc3c2=O)OCO4)cc1 was read as BoNT A protease 3, Anthrax LF prot -1, MazEF act 0, BoNT-F LC inh 0, Bead autofluor 21923* and DUSP3 inh 27.
`Cc1cc(C(=O)N/N=C/c2c(C)nn(-c3ccccc3)c2Cl)n[nH]1` gave BoNT A protease 2, Anthrax LF prot -10, MazEF act 14, BoNT-F LC inh inconclusive, Bead autofluor 3623 and DUSP3 inh 33.
Screening O=C(Nc1ccncc1)c1cn(-c2ccccc2)nc1-c1cccs1 returned BoNT A protease -1, Anthrax LF prot -2, MazEF act 27, BoNT-F LC inh -21, Bead autofluor inconclusive and DUSP3 inh 8.
COc1ccc(-c2cc(=O)oc3cc4occ(C)c4cc23)cc1 was read as BoNT A protease 1, Anthrax LF prot -2, MazEF act 6, BoNT-F LC inh 1, Bead autofluor 22808* and DUSP3 inh 8.
For Oc1ccc(C(=S)N2CCCCC2)cc1Cl the results were BoNT A protease -2, Anthrax LF prot -2, MazEF act -6, BoNT-F LC inh -6, Bead autofluor 24104* and DUSP3 inh 0.
Screening CCOC(=O)c1sc(NC(=O)CN2CCCC2)c(C(=O)OCC)c1C returned BoNT A protease 0, Anthrax LF prot 0, MazEF act -2, BoNT-F LC inh 0, Bead autofluor 2478 and DUSP3 inh 11.
`COC(=O)C1C(=O)C2=C(CC1C)NC(C)=C(C(=O)OCc1ccc(OC)cc1)C2c1ccc(C)o1` (stereo not given) gave BoNT A protease 0, Anthrax LF prot -2, MazEF act -4, BoNT-F LC inh -17, Bead autofluor 3152 and DUSP3 inh -11.
For CC(=O)Nc1ccc(S(=O)(=O)N2CCC(c3nc4ccc(C)cc4[nH]3)CC2)cc1 the results were BoNT A protease -1, Anthrax LF prot -2, MazEF act 6, BoNT-F LC inh -4, Bead autofluor 24362* and DUSP3 inh 14.
Screening COc1cccc(CN2CC(C(=O)NCc3ncc(C)[nH]3)CCC2=O)c1 (stereo not given) returned BoNT A protease -2, Anthrax LF prot -1, MazEF act 1, BoNT-F LC inh 6, Bead autofluor 6142 and DUSP3 inh -19.
`O=C(NCc1ccccc1)c1cc(=O)nc2sc(-c3ccccc3)nn12` gave BoNT A protease -2, Anthrax LF prot 1, MazEF act 4, BoNT-F LC inh 0, Bead autofluor 23048* and DUSP3 inh 22.
`CCOc1ccc(-n2c(SCc3ccc(C(=O)OC)o3)nc3c(c2=O)SCC3)cc1` gave BoNT A protease -1, Anthrax LF prot -13, MazEF act -5, BoNT-F LC inh -7, Bead autofluor 10243 and DUSP3 inh 20.
Screening O=C(NCCCN1CCOCC1)c1ccc(CS(=O)(=O)Cc2ccc(Cl)cc2)o1 returned BoNT A protease -3, Anthrax LF prot -3, MazEF act 6, BoNT-F LC inh -6, Bead autofluor 20919* and DUSP3 inh -2.
COc1ccc(OC)c(NC(=O)CNC(=O)c2cccs2)c1 was read as BoNT A protease inconclusive, Anthrax LF prot -5, MazEF act 7, BoNT-F LC inh 1, Bead autofluor 21327* and DUSP3 inh 23.
CC(c1ccccc1)N1C(=O)NC(NC(=O)c2cccnc2)(C(F)(F)F)C1=O (stereo not given) was read as BoNT A protease 1, Anthrax LF prot 6, MazEF act 7, BoNT-F LC inh 7, Bead autofluor 8974 and DUSP3 inh -9.
Screening CCOc1cccc2sc(N(CCCN(C)C)C(=O)c3ccc(S(=O)(=O)N4CCc5ccccc5C4)cc3)nc12 returned BoNT A protease 0, Anthrax LF prot -4, MazEF act 50*, BoNT-F LC inh -11, Bead autofluor 4388 and DUSP3 inh 4.
`Cc1c(NC(=O)CN2CCCc3ccccc32)c(=O)n(-c2ccccc2)n1C` gave BoNT A protease inconclusive, Anthrax LF prot -2, MazEF act -10, BoNT-F LC inh -3, Bead autofluor 22099* and DUSP3 inh 30.
CC1=NN(c2ccccc2)C(=O)C1(C)C was read as BoNT A protease 0, Anthrax LF prot 2, MazEF act 7, BoNT-F LC inh 0, Bead autofluor 2412 and DUSP3 inh 40.
O=C(Nc1nnc(-c2ccccn2)o1)c1cccc(Br)c1 was read as BoNT A protease -1, Anthrax LF prot -1, MazEF act 4, BoNT-F LC inh -3, Bead autofluor 2446 and DUSP3 inh 0.
Cc1ccc(SCC(=O)NNC(=O)C2CCCCC2)cc1 was read as BoNT A protease inconclusive, Anthrax LF prot -3, MazEF act -3, BoNT-F LC inh -1, Bead autofluor 20856* and DUSP3 inh 28.
Screening COc1ccccc1N(C(=O)NCc1ccccc1)C1=NCC(C)S1 (stereo not given) returned BoNT A protease 0, Anthrax LF prot 4, MazEF act 7, BoNT-F LC inh 1, Bead autofluor 4373 and DUSP3 inh 32.
COC(=O)NC1CSCC1OC(=O)c1ccc(Br)cc1 (stereo not given) was read as BoNT A protease inconclusive, Anthrax LF prot -3, MazEF act 7, BoNT-F LC inh 2, Bead autofluor 22183* and DUSP3 inh 18.
Screening Cc1ccc(-c2nc(C#N)c(NCCN3CCCCC3)o2)cc1 returned BoNT A protease inconclusive, Anthrax LF prot -3, MazEF act -2, BoNT-F LC inh -11, Bead autofluor 22423* and DUSP3 inh -15.
N=Cc1c(O)n(-c2cccc(Cl)c2)c(=O)[nH]c1=O was read as BoNT A protease -1, Anthrax LF prot -2, MazEF act 6, BoNT-F LC inh -2, Bead autofluor 23754* and DUSP3 inh -4.
